From PubChem BioAssay (NCATS) come the findings set out here.

“And” between values parts separate entries of the source, which are not always exact repeats. Identical values can stand only once. Records with an inconclusive call do not appear. The source made the active and inactive calls. The call rests on the fitted dose curve; in most records, active means well fitted activation curve with a large enough effect; inconclusive means small, poorly fitted or top-dose-only effect; inactive means no such curve, though single readings can be large or run the other way.

Sequence of Cellular tumor antigen p53 (Homo sapiens) (P04637 whole entry, looked up): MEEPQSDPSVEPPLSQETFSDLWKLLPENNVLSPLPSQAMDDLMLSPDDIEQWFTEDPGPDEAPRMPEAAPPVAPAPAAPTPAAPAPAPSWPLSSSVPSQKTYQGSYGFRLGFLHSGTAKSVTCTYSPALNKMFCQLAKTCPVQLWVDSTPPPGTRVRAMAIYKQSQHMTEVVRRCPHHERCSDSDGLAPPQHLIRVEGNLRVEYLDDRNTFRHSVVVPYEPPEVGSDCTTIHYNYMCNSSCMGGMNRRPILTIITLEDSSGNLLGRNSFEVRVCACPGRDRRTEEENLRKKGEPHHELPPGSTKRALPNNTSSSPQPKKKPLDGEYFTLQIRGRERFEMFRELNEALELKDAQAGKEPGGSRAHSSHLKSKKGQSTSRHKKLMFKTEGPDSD

The target of this experiment is Cellular tumor antigen p53 (Homo sapiens) (UniProt P04637). As to the kind of experiment: Primary qHTS for small molecule compounds that upregulate eGFP-tagged delta133p53alpha (in N-terminal) cells. (AID 2060322).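 Further: series mostly up to about 56 µM; 0% = DMSO vehicle and 100% = reference activator; nearly all actives have a fitted effect of over 75% in size.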 The conditions noted are these: NCI-H358 eGFP-delta133p53alpha fluorescence, 24 h; activation: stronger effect = higher value. A digest of the protocol:
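NCI-H358 cells pre-induced 24 h with 10 ng/ml doxycycline to express N-terminal eGFP-delta133p53alpha, then dosed 24 h at 37C without doxycycline; fixed, Hoechst-stained, GFP intensity by laser scanning cytometry, normalized to DMSO (0%) and 57.5 uM 5-azacytidine (100%).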
Background: qHTS replaces the single test concentration by a dilution series.
Take `C=CC(C)(CC/C=C(\C)C(=O)OC)OC1OC(COC(=O)CC(C)(O)CC(=O)O)C(O)C(O)C1O` (stereo not given): the activation is -3.05% (inactive). The result for `CC1=C2C(=O)O[C@@H](c3ccoc3)[C@]2(C)CCC1` reads -11.6% (inactive) and -7% (inactive); that for `O=C(N/N=C/c1ccc(O)c(O)c1)c1cc2ccccc2cc1O`, 4.33% (inactive).

`CC(C)[C@H]1CC[C@@]2(O)COC(=O)[C@H]2[C@@H]1/C=C(\CO)C(=O)O`: the activation is -2.29% (inactive). The result for `O=C1C=CC(O)(/C=C/C(=O)OC[C@H]2O[C@@H](Oc3ccc(O)cc3)[C@H](O)[C@@H](O)[C@@H]2O)C=C1` reads 6.25% (inactive); that for `O=C(/C=C/c1ccc(O)cc1)OCC1OC(O)C(OC2OC(CO)C(O)C(O)C2O)C(O)C1O` (stereo not given), -13% (inactive). The result for `COCCCNC(=O)c1ccc(Cn2c(=O)c3ccccc3n(Cc3ccc(C(C)C)cc3)c2=O)cc1` reads 7% (inactive). On to `CC12CCC3c4ccc(OC5OC(C(=O)O)C(O)C(O)C5O)cc4CCC3C1CCC2O` (stereo not given), for which the activation was 11.7% (inactive). The result for `C=CC[C@]12C[C@@H](OC)C(=O)C(OC)=C1O[C@@H](c1cc(OC)c3c(c1)OCO3)[C@@H]2C` reads -13.4% (inactive). `OCC1OC(Oc2cc(O)c3c(c2)OC(c2ccc(O)cc2)C(O)C3)C(O)C1O` (stereo not given): the activation was -25.2% (inactive). The result for `CC1OC(OC2CCC3(C)C(CCC4(C)C3C=CC35OCC6(CCC(C)(C)CC63)CCC45C)C2(C)CO)C(OC2OC(CO)C(O)C(O)C2O)C(O)C1OC1OC(CO)C(O)C(O)C1O` (stereo not given) reads 14.3% (inactive). With `C[C@@H]1O[C@@H](O[C@H]2[C@H](O[C@H]3[C@H](O[C@H]4CC[C@@]5(C)C(CC[C@]6(C)C5CC=C5[C@@H]7CC(C)(C)CC[C@]7(C(=O)O[C@@H]7O[C@H](CO)[C@@H](O[C@@H]8O[C@@H](C)[C@H](O)[C@@H](O)[C@H]8O)[C@H](O)[C@H]7O)CC[C@]56C)C4(C)C)OC[C@H](O)[C@@H]3O)O[C@H](CO)[C@@H](O)[C@@H]2O)[C@H](O)[C@H](O)[C@H]1O` (stereo not given in full), the activation is 7.14% (inactive). The result for `CC(C)CC(c1c(O)c(C=O)c(O)c(C=O)c1O)C1CCC(C)(O)C2CC(C(C)(C)O)CCC12C` (stereo not given) reads 22.3% (inactive); that for `CC(C)(C)OC(=O)c1ncn2c1C(C)(C)Nc1ccccc1-2`, -12.5% (inactive). Turning to `C=C1C2CCC3CC2(CC(O)C2(O)C1CC(OC1OC(CO)C(O)C(O)C1O)C2(C)C)CC3(C)O` (stereo not given), the activation is 19.6% (inactive). On to `C[C@@H]1C(=O)O[C@H](C)[C@H]1CC(=O)[C@](C)(O)[C@H]1CC[C@@]2(O)C3=CC(=O)[C@@H]4C[C@@H](O)[C@@H](O)C[C@]4(C)C3CC[C@]12C` (stereo not given in full), for which the activation is -6.11% (inactive).

`C=CC(C)(C)O[C@@H]1O[C@H](CO[C@@H]2OC[C@](O)(CO)[C@H]2O)[C@@H](O)[C@H](O)[C@H]1O`: the activation was -18.3% (inactive). The result for `CCc1cc(CC[C@]2(C3CCCC3)CC(O)=C(Cc3nc4nc(C)cc(C)n4n3)C(=O)O2)cc(CC)n1` reads -29.5% (inactive); that for `C[C@@H]1O[C@@H](O[C@@H]2CO[C@@H](O[C@H]3CC[C@@]4(C)C(CC[C@]5(C)C4CC=C4[C@@H]6CC(C)(C)CC[C@]6(C(=O)O[C@@H]6O[C@H](CO)[C@@H](O)[C@H](O)[C@H]6O)CC[C@]45C)[C@]3(C)CO)[C@H](O)[C@H]2O[C@@H]2O[C@H](CO)[C@@H](O)[C@H](O)[C@H]2O)[C@H](O)[C@H](O)[C@H]1O` (stereo not given in full), -16.1% (inactive).

Take `Cc1ccc([C@@H]2CC=C(C(=O)O)[C@H](c3ccc(C(C)(C)C)cc3)N2S(=O)(=O)c2ccc(C)cc2)cc1`: the activation is -26.3% (inactive). Regarding `C/C(=C\CC[C@H](CO)[C@@H]1CC[C@]2(C)C3=C(CC[C@@]12C)[C@@]1(C)CCC(=O)C(C)(C)C1CC3)C(=O)O` (stereo not given in full), the activation is -4.58% (inactive). In the case of `CCC(C)C(=O)OC1CC(O)C23C4OCC5(C(O)CC2C1(C)C(O)O4)C3C(=O)CC1(C)C(c2ccoc2)CC2OC215` (stereo not given), the activation is 22.1% (inactive). The result for `CCCCC1CCC(c2nc(-c3ccncc3)no2)CC1` (stereo not given) reads -6.68% (inactive); that for `O=C(C1=CCN2c3c(cccc31)OC[C@H]2CN1CCOCC1)c1cccc2ccccc12`, 27.7% (inactive). The result for `C=C1CO[C@@]2(O[C@H]3CC4C5CC=C6C[C@@H](O)C[C@@H](O[C@@H]7OC[C@H](O)[C@H](O[C@@H]8OC[C@@H](O)[C@H](O)[C@H]8O)[C@H]7O[C@@H]7O[C@@H](C)[C@H](OC(C)=O)[C@@H](OC(C)=O)[C@H]7OC(C)=O)[C@]6(C)C5CC[C@]4(C)[C@@H]3[C@@H]2C)[C@@H](O)[C@H]1OC1OC(C)C(O)C(O)C1O` (stereo not given in full) reads -6.87% (inactive). On to `COc1cc2nc(=NC(=O)c3cccnc3)n3c(c2cc1OC)NCC3`, for which the activation was 3.34% (inactive). The result for `CC(C)[C@@](O)(c1ccc2cc(OC(F)F)c(OC(F)F)cc2c1)c1cn[nH]n1` reads -0.333% (inactive); that for `C[C@H](/C=C/[C@@]1(O)[C@H](C)CC(=O)CC1(C)C)O[C@@H]1O[C@H](CO[C@@H]2OC[C@@H](O)[C@H](O)[C@H]2O)[C@@H](O)[C@H](O)[C@H]1O`, -6.11% (inactive); that for `Cc1cccc(S(=O)(=O)N2CCC[C@@H]2CCN2CCC(C)CC2)c1`, 0% (inactive). The result for `C[C@@H]1O[C@@H](O[C@@H]2[C@@H](O)[C@H](O[C@@H]3[C@@H](O)[C@@H](O)[C@H](O[C@H]4[C@H](OC(=O)[C@]56CCC(C)(C)C[C@H]5C5=CCC7[C@@]8(C)C[C@H](O)[C@H](O[C@@H]9O[C@H](C(=O)O)[C@@H](O)[C@H](O)[C@H]9O)[C@@](C)(CO)C8[C@H](O)C[C@@]7(C)[C@]5(C)CC6)OC[C@H](O)[C@@H]4O)O[C@H]3C)OC[C@H]2O)[C@H](O)[C@H](O)[C@H]1O` (stereo not given in full) reads -0.763% (inactive); that for `C[C@@H]1O[C@@H](O[C@H]2[C@H](OC(=O)[C@]34CCC(C)(C)C[C@H]3C3=CCC5[C@@]6(C)C[C@H](O)[C@H](O[C@@H]7O[C@H](CO)[C@@H](O[C@H]8OC[C@](O)(CO)[C@H]8O)[C@H](O)[C@H]7O)[C@@](C)(CO)C6[C@H](O)C[C@@]5(C)[C@]3(C)C[C@H]4O)OC[C@H](O)[C@@H]2O)[C@H](O)[C@H](O)[C@H]1O[C@@H]1OC[C@@H](O)[C@H](O[C@@H]2OC[C@](O)(CO)[C@H]2O)[C@H]1O` (stereo not given in full), -17.6% (inactive); that for `CCCCCCCOc1cc2c(cc1/C(C)=C/c1ccc(C(=O)O)cc1)C(C)(C)CCS2(=O)=O`, 3% (inactive).

As to `C[C@]12CC[C@@H]3c4ccc(O[C@@H]5O[C@H](C(=O)O)[C@@H](O)[C@H](O)[C@H]5O)cc4CC[C@H]3[C@@H]1CCC2=O`, the activation was -7% (inactive). The result for `C/C(=C\CCC(C)C1=CCC2(C)OC3=C(CC12)C(=O)C(O)CC3)CO` (stereo not given) reads 25.2% (inactive); that for `O=C(COc1cccc2c(=O)[nH]ccc12)c1ccccc1`, -14.5% (inactive). The result for `CSCC1OC(n2cnc3c(=O)[nH]cnc32)C(O)C1O` (stereo not given) reads -8.4% (inactive).

In the case of `CC1=CC(=O)C2C(C)(C)CC(O)CC2(C)C1CO` (stereo not given), the activation was -17.6% (inactive). The result for `CNC(=O)[C@H]1O[C@@H](n2cnc3c(NCc4ccc(N)c(I)c4)ncnc32)[C@H](O)[C@@H]1O` reads 4.33% (inactive). For the compound `CC#CCn1c(N2CCCC(N)C2)nc2c1c(=O)n(Cc1nc(C)c3ccccc3n1)c(=O)n2C` (stereo not given), the activation is 5.67% (inactive). As to `N#Cc1cc(-c2ccnc(Nc3ccc(N4CCOCC4)cc3)n2)ccc1OC1CCOCC1`, the activation is -18.8% (inactive).
